Drawing on PubChem BioAssay (EPA / NIEHS), this text covers outcome and AC50 for 15 compounds.

Molecules are shown by their SMILES. Activity calls are given as the source filed them. The calls were made as follows: active = hit-call score of the fitted dose curve at least 0.9, where 1 is the maximum; inactive = score below 0.9.

Read-out in the first test: Pro-epidermal growth factor (Homo sapiens) (UniProt P01133)
As to the kind of experiment: LTEA_HepaRG_EGF: Life Technologies and Expression Analysis (LTEA) Assay for Epidermal growth factor (EGF) using HepaRG (AID 2283489). Particulars: mRNA level, 48 h; actives raise or lower the signal. In outline:
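HepaRG cells (~100,000/well, 48 h pre-culture) exposed in duplicate for 48 h in serum-free induction medium to 8 half-log concentrations up to 100 uM in 0.5% DMSO. EGF mRNA by qRT-PCR, normalized to ACTB/GAPDH/POLR2A; bidirectional fit versus DMSO.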
On to `COc1ccc(/C=C/S(=O)(=O)NC(=O)c2ccc(C)cc2Cl)cc1`, for which the compound was classed as inactive.
For `Nc1ccc(Nc2ccccc2)cc1`, the call was inactive.
In the case of `CC(C)CCCCCCCOC(=O)CCCCC(=O)OCCCCCCCC(C)C`, the outcome was inactive.
A word on the AC50: it is the concentration at which the activity in the assay is half-maximal. Take `Fc1ccccc1[C@@H](F)COC1CCC(Nc2ncnc3[nH]ncc23)CC1` (stereo not given in full): the AC50 was 50 µM (active).
Same read-out and setting: the result for `O=c1[nH]c2ccc(S(=O)CCN3CCC(Cc4ccc(F)cc4)CC3)cc2o1` (stereo not given) reads 30.7 µM (active).
Regarding `CCCCCCCCCCCCCCCO`, the outcome was inactive.

Read-out in the next test: Early growth response protein 1 (EGR1) transcription factor, EGR1 (gene 1958)
As to the kind of experiment: LTEA_HepaRG_EGR1: Life Technologies and Expression Analysis (LTEA) Assay for Early growth response protein 1 (EGR1) transcription factor using HepaRG (AID 2283490). To be noted: mRNA level, 48 h; actives raise or lower the signal. The essentials: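 HepaRG, 48 h exposure, 8-pt half-log series from 100 uM, 0.5% DMSO vehicle; EGR1 transcript by TaqMan qRT-PCR (Fluidigm array), housekeeping-normalized; bidirectional fit relative to DMSO baseline.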
Regarding `Nc1cccc(N)c1`, the call was inactive.
Still for that read-out and setting: the same measure for `CCCC(=O)OCC`: “inactive”.
In the case of `COc1ccc2sc(C(=O)Nc3nnn[nH]3)c(OC(C)C)c2c1`, the concentration at half-maximal activity (AC50) was 74.8 µM (active).
On to `O=C(OC[C@H]1O[C@@H](OC(=O)c2cc(O)c(O)c(OC(=O)c3cc(O)c(O)c(O)c3)c2)[C@H](OC(=O)c2cc(O)c(O)c(OC(=O)c3cc(O)c(O)c(O)c3)c2)[C@@H](OC(=O)c2cc(O)c(O)c(OC(=O)c3cc(O)c(O)c(O)c3)c2)[C@@H]1OC(=O)c1cc(O)c(O)c(OC(=O)c2cc(O)c(O)c(O)c2)c1)c1cc(O)c(O)c(OC(=O)c2cc(O)c(O)c(O)c2)c1`, for which the outcome was inactive.
On the same count and under the same terms, the result for `O=C1CCC(N2C(=O)c3ccccc3C2=O)C(=O)N1` (stereo not given) reads “inactive”; that for `COCCOc1cc2cc(C(=O)NC3CCN(C(C)C)CC3)n(CC(=O)Nc3ccc(Cl)cn3)c2cn1`, “inactive”.
As for `CC(O)CN(CCN(CC(C)O)CC(C)O)CC(C)O` (stereo not given), the AC50 was 12.6 µM (active).
Turning to `C[C@](N)(Cc1ccc(O)c(O)c1)C(=O)O`, the compound was called inactive.
With `O=C(O)c1cccc(N(Cc2cccnc2)c2ccc(OC(F)F)c(OC(F)F)c2)c1`, the half-maximal activity concentration (AC50) was 50 µM (active).
